Measured values reported in PubChem BioAssay AID463183 (Sanford-Burnham Center for Chemical Genomics, 2010).
The list shows a part of the results. Calls of active or inactive are those of the source.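 Rule for the calls: active = inhibition of lipid droplet metric at least 50%, with more than 300 cells in each of four replicates; inconclusive = wells under 300 cells, flagged as toxic or low count; inactive = the rest.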

Assay: hepatocyte lipid droplet accumulation inhibitors, confirmation, imaging, AML12 mouse hepatocytes, single concentration, high-content (AID 463183);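 for cell count: cells counted after overnight compound exposure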;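 for inhibition: plate controls were DMSO with oleic acid for no effect and 5 µM Triacsin-C for full effect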
Conditions: BODIPY lipid droplet imaging, at 5.2 µM, droplets induced with 100 µM oleic acid; cell count: measured here: cell count, cytotoxicity; inhibition: stronger effect = higher value

For `CCCN(CCC)c1ccc(C(O)c2nnc(-c3ccccc3)o2)cc1` (configuration not stated), the cell count was 1610 cells and the inhibition was 106% (active).

With `Cc1ccc(N2C(=O)C(NC(=O)c3c(F)cccc3F)(C(F)(F)F)C3=C2CC(C)(C)CC3=O)cc1` (configuration not stated) the cell count was 1590 cells and the inhibition was 87.5% (active).

With `COc1ccc(C(C(=O)NC(C)(C)C)N(Cc2ccc(F)cc2)C(=O)CCC(=O)Nc2cc(C)on2)cc1` (configuration not stated) the cell count was 1630 cells and the inhibition was 108% (active).

For `O=C(CN1CCc2cc3c(cc2C1)OCCCO3)Nc1ccccc1`, the cell count was 1530 cells and the inhibition was 15.8% (inactive).

With `COc1cccc(/C=C(/CC(=O)Nc2ccc(N3CCOCC3)cc2)c2nc3ccccc3s2)c1` the cell count was 1580 cells and the inhibition was 94.7% (active).

With `CCCCN1C(=O)/C(=C/C=C2/C=Cc3ccccc3N2CC)SC1=S` the cell count was 1580 cells and the inhibition was -4.78% (inactive).

In the case of `COCCCNC(=O)CN1C(=O)CSc2ccc(S(=O)(=O)N3CCOCC3)cc21`, the cell count is reported as 1530 cells and the inhibition is reported as -1.8% (inactive).

In the case of `CCCN(CCC)c1nc2c(C)cccn2c(=O)c1/C=C1/SC(=S)N(Cc2ccco2)C1=O`, the cell count is reported as 1560 cells and the inhibition is reported as 51.2% (inactive).

For `COc1ccc(Cl)cc1NC(=O)CN(C)C(=O)CCCc1c[nH]c2ccccc12`, the cell count was 1450 cells and the inhibition was 85% (active).

With `CCCc1ccc(-c2csc(NC(=O)Cc3cccs3)n2)cc1` the cell count was 1560 cells and the inhibition was 104% (active).

In the case of `CCOc1ccc(CCNC(=O)CCc2nnc3ccc(N4CCCC4)nn23)cc1OCC`, the cell count is reported as 1650 cells and the inhibition is reported as 100% (active).

For `COc1ccc(/C=C(\NC(=O)c2ccc(OCC(C)C)cc2)C(=O)OCc2ccco2)cc1`, the cell count was 1460 cells and the inhibition was 91.6% (active).

In the case of `Cn1c(=O)[nH]c(=O)c2c1nc(N1CCN(C(c3ccccc3)c3ccccc3)CC1)n2CCO`, the cell count is reported as 1570 cells and the inhibition is reported as 78.2% (active).

In the case of `CN(C)c1ccc(Nc2c3c4c(cccc4n(C)c2=O)C(=O)c2ccccc2-3)cc1`, the cell count is reported as 1580 cells and the inhibition is reported as 14.8% (inactive).

With `CC(C)(C)NC(=O)Cn1cnc2cc([N+](=O)[O-])ccc2c1=O` the cell count was 1630 cells and the inhibition was 21.8% (inactive).

For `CCc1ccc(NC(=O)C(C)OC(=O)/C=C/c2cccc([N+](=O)[O-])c2)cc1` (configuration not stated), the cell count was 1510 cells and the inhibition was 48% (inactive).

With `CCOC(=O)C1=C(CC)OC(N)=C(C#N)C1c1ccc(F)cc1F` (configuration not stated) the cell count was 1680 cells and the inhibition was 10.3% (inactive).

With `CCOc1ccc(CCNC(=O)Nc2ccccc2)cc1OCC` the cell count was 1550 cells and the inhibition was 109% (active).

For `COc1ccc(OC)c(-c2csc(-c3cccs3)n2)c1`, the cell count was 1580 cells and the inhibition was 13.4% (inactive).

In the case of `COc1cc(/C=N/NC(=O)Nc2ccccc2)ccc1OCCOc1ccccc1C`, the cell count is reported as 1640 cells and the inhibition is reported as -21.6% (inactive).

In the case of `O=C1Nc2ccc(Br)cc2/C1=N/N=C/C1=C(N2CCOCC2)C(=C\c2ccccc2)/CC1`, the cell count is reported as 1660 cells and the inhibition is reported as 65.8% (active).

For `CC(NC(=O)c1cccc2ccccc12)c1ccc2c(c1)CCCC2` (configuration not stated), the cell count was 1640 cells and the inhibition was 98.5% (active).

In the case of `Cc1cc(NC(=O)CSc2nc(C(C)C)nc3sc4c(c23)CCC(C)C4)no1` (configuration not stated), the cell count is reported as 1700 cells and the inhibition is reported as 105% (active).

In the case of `Cc1c(C(=O)NCc2ccccc2)cnn1-c1ccccc1`, the cell count is reported as 1670 cells and the inhibition is reported as 26.9% (inactive).

In the case of `O=[N+]([O-])c1ccccc1N/N=C1\CCc2ccccc21`, the cell count is reported as 1520 cells and the inhibition is reported as 31.2% (inactive).

In the case of `Cc1cc(C(=O)NC2CCCc3c2cnn3-c2cccc(C)c2C)c(C)o1` (configuration not stated), the cell count is reported as 1560 cells and the inhibition is reported as 78.5% (active).
